CHX counter: counter-screen hit for Shiga toxin inhibitors, cycloheximide; actives 12% (n = 300,000); AID 2314; cell reporter, cycloheximide protein synthesis inhibition counterscreen; max response, %; in the data active means max response mostly above about 13%, no sharp cut-off; inactive means mostly below about 14%; further: read at 38.3 µM for the half of the compounds with a filed dose; 0% is about no effect
Pf growth 96h: P. falciparum growth inhibition at 96 hour, primary screen for plastid delayed-death inhibitors. P. falciparum luciferase reporter growth, 96 h. Potency, µM (titrated, usually from 28.7 µM), without a hit: at the top dose activity change, negative = inhibition, most hits filed as inhibitors. actives 6.9% (n = 320,000); further: potency means the concentration at half of the fitted maximal effect; on the % scale 0 is the no-effect control and ±100 the full control effect
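Luminescence readout: decreased luciferase signal marks inhibited growth of reporter-expressing P. falciparum in infected red cells (2% hematocrit, 0.05% parasitemia final), exposed to compound two generations (96 h, 37 C, 5% CO2).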
NS1 function inh: influenza NS1 inhibition; Potency, µM (series often up to 46.1 µM), without a hit: at the top dose activity, positive = more growth; actives 0.4% (n = 270,000); calls by dose curve; further: potency means the concentration at half of the fitted maximal effect; actives are rising curves; nearly all actives have a fitted effect of over 50% in size
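Recovery from NS1-induced slow growth read by OD600 in budding yeast switched to galactose assay medium (pH 6.0, -URA) at 1:100 dilution. Compound 23 nl per well; the matching strain lacking NS1 serves as control.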
Sm TGR inh: blocks Schistosoma mansoni thioredoxin glutathione reductase | purified TGR, DTNB reduction, TNB absorbance 405 nm | Q962Y6 | Potency, µM (doses to about 114 µM), without a hit: at the top dose activity change, negative = inhibition, usual class: inhibitors | AID 485364 | actives 3% (n = 360,000); further: potency means the concentration at half of the fitted maximal effect; on the % scale 0 is the no-effect control and ±100 the full control effect; nearly all actives have a fitted effect of over 60% in size
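TGR 20 nM + NADPH 100 uM (dispensed conc.), cpd preinc 15 min RT; start with NADPH (500 uM addition) then DTNB (15 mM addition). Kinetic TNB absorbance, 405 nm filter. Four-parameter Hill fit across titration.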
Pf growth 48h: inhibits P. falciparum growth in the first generation, 48 h; P. falciparum luciferase growth in erythrocytes, 48 h; Potency, µM (highest dose often 28.7 µM), without a hit: top-dose activity change, negative = inhibition, actives largely listed as inhibitors; actives 5.9% (n = 310,000); AID 504832; further: potency means the concentration at half of the fitted maximal effect; on the % scale 0 is the no-effect control and ±100 the full control effect
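Luminescence readout; reporter = integrated firefly luciferase in P. falciparum. RBC culture at 2% hematocrit, 0.1% parasitemia final, 37 C/5% CO2; decreased signal taken as growth inhibition.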
Shiga toxin inh: inhibitors of Shiga toxin in Vero cells; actives 9.2% (n = 290,000); Vero cells, Shiga toxin protein synthesis inhibition reporter; inhibition, % at 38.7 µM; AID 2315; in the data active means inhibition mostly above about 28%, no sharp cut-off; inactive means mostly below about 43%; further: 0% is about no effect
* hit, by the source's call. Only some compounds are listed: those with a hit (about 21% of all), similar ones and a draw of the others. Unless noted, the call rests on the fitted dose curve; in most records, active means well fitted curve in the direction sought with a large enough effect; inconclusive means small, poorly fitted or top-dose-only effect, or another doubt; inactive means no such curve, though single readings can be large; an effect the other way counts as inactive or inconclusive.

What do the screens show for `Cn1ccc2cc(-c3csc(N4CCC(C(N)=O)CC4)n3)ccc21`?
Pf growth 96h: inconclusive; Sm TGR inh: 5%; Pf growth 48h: inconclusive

How did O=C(CSc1nnc(-c2ccccc2)o1)Nc1ccccc1F do in these assays?
CHX counter: 23*; Pf growth 96h: 17%; NS1 function inh: -16%; Sm TGR inh: -8%; Shiga toxin inh: 6

Results for Cc1ccccc1N1CCN(C(=S)c2ccc(-c3ccc([N+](=O)[O-])cc3)o2)CC1 ?
CHX counter: -2; Pf growth 96h: 0%; NS1 function inh: -2%; Sm TGR inh: -3%; Pf growth 48h: 0%; Shiga toxin inh: 20

Results for O=C(NCCCN1CCCC1=O)c1ccc(OCc2ccccc2)cc1 ?
CHX counter: 28*; Pf growth 96h: 1%; NS1 function inh: 1%; Sm TGR inh: 4%; Shiga toxin inh: 45

Results for Cc1ccc(-c2nc(-c3ccncc3)no2)cc1 ?
CHX counter: 52*; Pf growth 96h: 111%; NS1 function inh: -4%; Sm TGR inh: 9%; Pf growth 48h: 85%; Shiga toxin inh: 72*

How did CC1=C(C(=O)Nc2ccc(F)cc2F)C2(CCCCCC2)OC1=O do in these assays?
Sm TGR inh: -15%

How did O=C(COc1ccc([N+](=O)[O-])cc1)Nc1nc(-c2ccccn2)cs1 do in these assays?
Pf growth 96h: 6.6µM*; Sm TGR inh: -9%; Pf growth 48h: 9.3µM*

How did O=C(CSc1nnc(-c2ccc(C(F)(F)F)cn2)s1)c1ccc(Cl)cc1 do in these assays?
CHX counter: 0; Pf growth 96h: 0%; NS1 function inh: -4%; Sm TGR inh: -2%; Pf growth 48h: inconclusive; Shiga toxin inh: -6

Results for CN(C(=S)NC1CCCCC1)C1(c2ccccc2Cl)CCCCC1=O (centres undefined) ?
CHX counter: -8; Pf growth 96h: inconclusive; NS1 function inh: 3%; Sm TGR inh: -3%; Pf growth 48h: 12µM*; Shiga toxin inh: -11

What do the screens show for `COc1cccc(NC(=O)Nc2cnccn2)c1`?
CHX counter: 20*; Pf growth 96h: 45%; NS1 function inh: -6%; Sm TGR inh: 1%; Pf growth 48h: 88%; Shiga toxin inh: 62

What do the screens show for `COc1cccc(CNc2nc3ccccc3n2CCN2CCCCC2)c1`?
CHX counter: 0; NS1 function inh: 0%; Sm TGR inh: -11%; Pf growth 48h: inconclusive; Shiga toxin inh: -18

Results for COC(=O)c1ccc2nc(NC(=O)CCS(=O)(=O)c3ccccc3)sc2c1 ?
CHX counter: -1; Pf growth 96h: 4%; NS1 function inh: -10%; Sm TGR inh: -27%; Pf growth 48h: 2%; Shiga toxin inh: -1

How did COc1ccccc1COC(=O)c1ccc(S(=O)(=O)N2CCOCC2)cc1 do in these assays?
Pf growth 96h: -29%; Sm TGR inh: 18%; Pf growth 48h: inconclusive

Results for CCOC(=O)C1C(=O)N(C(=O)c2cncc(Br)c2)CC1c1ccccc1 (centres undefined) ?
CHX counter: -2; Pf growth 96h: -13%; NS1 function inh: -12%; Sm TGR inh: 0%; Pf growth 48h: -1%; Shiga toxin inh: -11

Results for CCc1nc2nc(C)cc(Nc3ccc(OC)cc3)n2n1 ?
Sm TGR inh: -6%

How did CCn1cc(Cl)c(C(=O)Nc2ccc(OC)c(OC)c2)n1 do in these assays?
CHX counter: 21*; Pf growth 96h: -23%; Sm TGR inh: -1%; Pf growth 48h: 25%; Shiga toxin inh: 55*

What do the screens show for `CCOCCCn1c(SCC(=O)Nc2cc(C(C)(C)C)nn2-c2ccccc2)nc2ccccc2c1=O`?
CHX counter: 1; Pf growth 96h: inconclusive; NS1 function inh: -11%; Sm TGR inh: -2%; Pf growth 48h: 13µM*; Shiga toxin inh: -6

What do the screens show for `CC(C)C(OC(=O)CN1C(=O)c2ccccc2C1=O)C(=O)NC1CCCC1` (centres undefined)?
CHX counter: -7; Pf growth 96h: -3%; NS1 function inh: 5%; Sm TGR inh: -1%; Pf growth 48h: 9%; Shiga toxin inh: -4

Results for CC(O)CNc1nc2sc3c(c2c(=O)n1CCc1ccccc1)CCCCC3 (centres undefined) ?
CHX counter: 18*; Pf growth 96h: 0%; NS1 function inh: 12%; Sm TGR inh: 4%; Pf growth 48h: 12µM*; Shiga toxin inh: 29

What do the screens show for `O=C(CN(C(=O)CNC(=O)c1cccs1)c1ccccc1F)NC1CCCC1`?
CHX counter: -3; Pf growth 96h: inconclusive; NS1 function inh: -7%; Sm TGR inh: 3%; Pf growth 48h: -7%; Shiga toxin inh: -5

How did Cc1ccc(NC(=O)C2Cc3ccccc3CN2C(=O)c2ccccc2)cc1Cl (centres undefined) do in these assays?
CHX counter: 18*; Pf growth 96h: inconclusive; NS1 function inh: 10%; Sm TGR inh: -23%; Pf growth 48h: 3%; Shiga toxin inh: 3

What do the screens show for `CCOC(=O)C1CCN(C(=O)c2ccc3c(c2)N=C(CC)c2cc(C)ccc2S3)CC1`?
Sm TGR inh: -8%

How did CN(Cc1ccon1)C(=O)c1ccc2nc(Cc3cccc(Cl)c3)oc2c1 do in these assays?
CHX counter: 22; Pf growth 96h: 13µM*; NS1 function inh: -8%; Sm TGR inh: 4%; Pf growth 48h: 0%; Shiga toxin inh: 5

Results for CC1Oc2ccccc2C=C1/C=N\NC(=O)c1cccnc1 (centres undefined) ?
CHX counter: 20*; Pf growth 96h: 3%; NS1 function inh: -6%; Sm TGR inh: -2%; Pf growth 48h: 0%; Shiga toxin inh: 53*

Results for Cc1ccc(NC(=O)Cn2nnnc2-c2ccccc2N)cc1 ?
Sm TGR inh: -8%

What do the screens show for `Cc1cccc(N(Cc2ccccc2)C(=O)c2ccc(F)c(S(=O)(=O)N3CCOCC3)c2)c1`?
Pf growth 96h: 12µM*; Sm TGR inh: -4%; Pf growth 48h: 12µM*

Results for O=C(Cc1ccc(Cl)cc1)NC1CCCN(Cc2ccccc2F)C1 (centres undefined) ?
CHX counter: -1; Pf growth 96h: 69%; NS1 function inh: 0%; Sm TGR inh: -1%; Pf growth 48h: 9%; Shiga toxin inh: -6

What do the screens show for `COc1cccc(CN2CC(C(=O)N3CCCCCCC3)CCC2=O)c1` (centres undefined)?
CHX counter: 1; Pf growth 96h: -19%; NS1 function inh: -9%; Sm TGR inh: 9%; Pf growth 48h: inconclusive; Shiga toxin inh: 5

How did COc1ccc(C2=NO[C@@H]3C(=O)N(c4ccc5c(c4)OCCO5)C(=O)[C@H]23)cc1OC do in these assays?
CHX counter: 38*; Pf growth 96h: 19%; NS1 function inh: inconclusive; Sm TGR inh: 45µM*; Pf growth 48h: 58%; Shiga toxin inh: 48*
